ADAM17 inh = ADAM17 inhibition, QFRET primary screen; inhibition, % at 6.95 µM; P78536; AID 720648; hit rate 0.83% among 370,000; recombinant ADAM17, EDANS/DABCYL FRET peptide cleavage;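 active = inhibition above the mean of compounds lying between control limits plus 3 SD, set per campaign, cut at about 8.5% in these data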
Target sequence (P78536 215-824 limits assumed): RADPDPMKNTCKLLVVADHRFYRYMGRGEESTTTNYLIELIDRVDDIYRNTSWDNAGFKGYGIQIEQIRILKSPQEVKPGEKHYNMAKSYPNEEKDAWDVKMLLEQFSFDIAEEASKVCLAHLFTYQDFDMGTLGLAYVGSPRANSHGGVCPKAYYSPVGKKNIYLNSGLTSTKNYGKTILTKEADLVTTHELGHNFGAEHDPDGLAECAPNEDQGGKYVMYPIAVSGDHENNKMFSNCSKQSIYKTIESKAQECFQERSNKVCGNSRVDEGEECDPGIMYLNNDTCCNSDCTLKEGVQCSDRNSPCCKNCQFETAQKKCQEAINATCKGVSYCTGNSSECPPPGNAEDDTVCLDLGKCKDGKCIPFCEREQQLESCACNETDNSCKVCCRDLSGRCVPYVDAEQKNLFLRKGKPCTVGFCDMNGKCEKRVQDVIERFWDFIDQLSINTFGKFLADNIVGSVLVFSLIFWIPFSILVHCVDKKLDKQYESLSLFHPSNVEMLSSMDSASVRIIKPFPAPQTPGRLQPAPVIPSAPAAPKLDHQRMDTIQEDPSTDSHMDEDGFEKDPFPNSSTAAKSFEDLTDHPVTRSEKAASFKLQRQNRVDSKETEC
ADAM10 inh = inhibits human ADAM10. AID 720582. recombinant ADAM10, EDANS/DABCYL FRET peptide cleavage, 3 h. inhibition, % at 7 µM. hit rate 0.62% among 370,000. O14672;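 active = inhibition above a per-campaign cutoff equal to the mean of compounds falling between control-based bounds plus 3 SD, cut at about 20% in these data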
PLC-gamma1 inh = blocks human PLC-gamma1 enzyme activity; purified PLC-gamma1, fluorogenic substrate, fluorescence; hit rate 0.84% among 370,000; inhibition, % at 12.2 µM; in the data active = inhibition above about 9.5%
PLCb3 inh = PLC-beta3 (human) inhibition, primary screen; Purified PLC-beta3, fluorogenic substrate, fluorescence; hit rate 0.18% among 370,000; AID 720704; inhibition, % at 12.2 µM; in the data active = inhibition above about 11%
KLK7 zymogen act = activates the human kallikrein-7 zymogen; purified proKLK7, EDANS-DABCYL substrate fluorescence; 100% is mature enzyme control, 0% vehicle; P49862; AID 652039; activation, % at 7 µM; hit rate 0.9% among 370,000;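 active = activation above the mean of all tested compounds plus 3 SD, computed per campaign excluding outliers beyond control limits, cut at about 13% in these data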
ADAM10 confirm = confirmation of inhibitors of human ADAM10 | ADAM10 QFRET peptide cleavage, EDANS fluorescence | hit rate 1% among 2,100 | inhibition, % at 6.95 µM | shares compounds with ADAM10 inh;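 active = inhibition above about 20% chosen separately for each screening run, limit read from the data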
ADAM17 counter = counter-screen for ADAM10 exosite inhibitors: inhibitors of human ADAM17 | shares compounds with ADAM10 inh | ADAM17 QFRET peptide cleavage, EDANS fluorescence | inhibition, % at 6.95 µM | hit rate 0.5% among 2,100 | AID 743214;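 active = mean triplicate inhibition above the solvent-only control wells' mean plus 3 SD, cut at about 12% in these data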
ADAM10 counter = ADAM10 inhibition, counter-screen for ADAM17 exosite hits; recombinant ADAM10, EDANS/DABCYL FRET peptide cleavage, 3 h; inhibition, % at 6.95 µM; AID 743256; shares compounds with ADAM17 inh; hit rate 47% among 2,900;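 active = mean inhibition over the triplicate runs exceeds the activity threshold set in the earlier primary screen, cut at about 20% in these data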
ADAM17 confirm = human ADAM17 inhibition, confirmation | shares compounds with ADAM17 inh | inhibition, % at 6.95 µM | recombinant ADAM17, EDANS/DABCYL QFRET peptide cleavage | hit rate 65% among 2,900;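 active = mean inhibition across replicates above the hit cutoff set in the primary screen, cut at about 8.5% in these data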
Numbers stand for hits; 0 = inactive; - = not tested or not shown; ! = not confirmed by another sample. Only some compounds are listed: those with a hit (about 2.9% of all), similar ones and a draw of the others.

SMILES	ADAM17 inh	ADAM10 inh	PLC-gamma1 inh	PLCb3 inh	KLK7 zymogen act	ADAM10 confirm	ADAM17 counter	ADAM10 counter	ADAM17 confirm
CCOC(=O)CC[C@H]1CC[C@]2(CCCN(C(=O)c3ccco3)C2)O1	0	0	0	0	0	-	-	-	-
CC1C(=O)N(Cc2cn(CC3CCCCC3)nn2)CCS(=O)(=O)N1Cc1ccc(-c2cccc(CO)c2)cc1 (stereo not drawn)	0	0	0	0	0	-	-	-	-
COc1ccc(NC(=O)CC(CC(=O)O)c2cc(OC)c(OC)c(OC)c2)cc1 (stereo not drawn)	0	0	0	0	0	-	-	-	-
CS(=O)(=O)Nc1cccc(C2=NN(C(=O)CCC(=O)O)C(c3cccs3)C2)c1 (stereo not drawn)	0	0	0	0	0	-	-	-	-
Cc1cccc(NS(=O)(=O)c2ccc3[nH]c(=O)cc(C(=O)OC(C)C(=O)Nc4ccc([N+](=O)[O-])cc4)c3c2)c1 (stereo not drawn)	15.4	25.4	0	0	0	0	0	0	11.6
Cc1cc(N2CCOCC2)ccc1/C=C\[N+](=O)[O-]	0	19.9	0	0	0	0	0	-	-
C=CCC[C@@H](Cc1ccc(F)cc1)C(=O)OC[C@@H](NC(=O)[C@H](CC=C)CC(=O)N(CCO)Cc1ccccc1)c1ccccc1	11	27	0	0	0	0	0	36	20
Cc1ccc(S(=O)(=O)N/N=C/c2ccc(OS(=O)(=O)c3ccc(C)c([N+](=O)[O-])c3)cc2)cc1	12	26	0	0	0	0	0	36	20
Cc1ccccc1-c1noc(-c2ccc(O)cc2)n1	13	33	0	0	0	0	0	0	12
Cc1c(C(=O)N2CC3(CC(c4cccc(NC(=O)[C@H]5CCC(=O)N5)c4)=NO3)C[C@@H]2C(N)=O)cc([N+](=O)[O-])cc1[N+](=O)[O-] (stereo partly drawn)	0	0	0	0	0	-	-	-	-
Cc1ccccc1S(=O)(=O)N(C)C[C@@H]1OCc2ccccc2-c2c(n(C)c3ccccc23)C(=O)N([C@H](C)CO)C[C@@H]1C	9.7	27	0	0	0	0	0	32	16
CNC(=S)N(CCc1c(C)[nH]c2ccc(C)cc12)Cc1cccs1	9.8	22	0	0	0	0	0	0	10
CC1CCC(NC(=O)c2cccc(S(=O)(=O)N3CCN(c4ccccc4)CC3)c2)CC1 (stereo not drawn)	0	0	0	0	0	-	-	-	-
CC(O)(c1ccc(F)c(F)c1)c1nc(-c2ccc3ccccc3c2)cs1 (stereo not drawn)	22	44	0	0	0	0	0	0	9.4
O=C(COC(=O)c1cccc([N+](=O)[O-])c1)Nc1ncc(Br)s1	0	0	0	0	0	-	-	-	-
COc1ccc(CCNc2oc(COc3ccc(F)cc3)nc2C#N)cc1	10	24	0	0	0	0	0	33	18
Cc1ccc(C(C)C)cc1S(=O)(=O)NC1CC(C)(C)NC(C)(C)C1	0	0	0	0	0	-	-	-	-
CC(O)(c1ccccc1)c1nc(-c2cc3ccccc3o2)cs1 (stereo not drawn)	8.7	26	0	0	0	0	0	30	15
CCc1c(C#N)c(SCCC(=O)Nc2ccc(F)cc2)nc2c1C(=O)CC(C)(C)C2	10.0	31	0	0	0	0	0	33	13
CC1(C)CC(=O)C=C(c2ccc(COC(=O)C(c3ccccc3)c3ccccc3)cc2)C1=O	0	20.1	0	0	0	0	0	-	-
O=C(NCc1cccnc1)c1ccc2sc([C@@H]3O[C@H](CO)[C@H](O)[C@H](O)[C@H]3O)nc2c1	0	0	0	0	0	-	-	-	-
CC(C)C(=O)Nc1c(C(=O)N2CCN(c3ncccn3)CC2)oc2ccccc12	0	0	0	0	0	-	-	-	-
Cc1cccnc1C(NC(=O)C1CCN(Cc2ccc3ccccc3n2)CC1)c1ccc(Cl)cc1 (stereo not drawn)	0	0	0	0	0	-	-	-	-

Screens (PubChem BioAssay)
